Here are results for 15 molecules from PubChem BioAssay (EPA / NIEHS).

Inconclusive results are not listed. The source made the active and inactive calls. The calls were made as follows: active = hit-call score of the fitted dose curve at least 0.9, where 1 is the maximum; inconclusive = response in the unintended direction; inactive = score below 0.9.

Chain of human Rho Associated Coiled-coil Containing Protein Kinase 1 (ROCK1), ROCK1 (gene 6093) (Q13464 whole entry, looked up): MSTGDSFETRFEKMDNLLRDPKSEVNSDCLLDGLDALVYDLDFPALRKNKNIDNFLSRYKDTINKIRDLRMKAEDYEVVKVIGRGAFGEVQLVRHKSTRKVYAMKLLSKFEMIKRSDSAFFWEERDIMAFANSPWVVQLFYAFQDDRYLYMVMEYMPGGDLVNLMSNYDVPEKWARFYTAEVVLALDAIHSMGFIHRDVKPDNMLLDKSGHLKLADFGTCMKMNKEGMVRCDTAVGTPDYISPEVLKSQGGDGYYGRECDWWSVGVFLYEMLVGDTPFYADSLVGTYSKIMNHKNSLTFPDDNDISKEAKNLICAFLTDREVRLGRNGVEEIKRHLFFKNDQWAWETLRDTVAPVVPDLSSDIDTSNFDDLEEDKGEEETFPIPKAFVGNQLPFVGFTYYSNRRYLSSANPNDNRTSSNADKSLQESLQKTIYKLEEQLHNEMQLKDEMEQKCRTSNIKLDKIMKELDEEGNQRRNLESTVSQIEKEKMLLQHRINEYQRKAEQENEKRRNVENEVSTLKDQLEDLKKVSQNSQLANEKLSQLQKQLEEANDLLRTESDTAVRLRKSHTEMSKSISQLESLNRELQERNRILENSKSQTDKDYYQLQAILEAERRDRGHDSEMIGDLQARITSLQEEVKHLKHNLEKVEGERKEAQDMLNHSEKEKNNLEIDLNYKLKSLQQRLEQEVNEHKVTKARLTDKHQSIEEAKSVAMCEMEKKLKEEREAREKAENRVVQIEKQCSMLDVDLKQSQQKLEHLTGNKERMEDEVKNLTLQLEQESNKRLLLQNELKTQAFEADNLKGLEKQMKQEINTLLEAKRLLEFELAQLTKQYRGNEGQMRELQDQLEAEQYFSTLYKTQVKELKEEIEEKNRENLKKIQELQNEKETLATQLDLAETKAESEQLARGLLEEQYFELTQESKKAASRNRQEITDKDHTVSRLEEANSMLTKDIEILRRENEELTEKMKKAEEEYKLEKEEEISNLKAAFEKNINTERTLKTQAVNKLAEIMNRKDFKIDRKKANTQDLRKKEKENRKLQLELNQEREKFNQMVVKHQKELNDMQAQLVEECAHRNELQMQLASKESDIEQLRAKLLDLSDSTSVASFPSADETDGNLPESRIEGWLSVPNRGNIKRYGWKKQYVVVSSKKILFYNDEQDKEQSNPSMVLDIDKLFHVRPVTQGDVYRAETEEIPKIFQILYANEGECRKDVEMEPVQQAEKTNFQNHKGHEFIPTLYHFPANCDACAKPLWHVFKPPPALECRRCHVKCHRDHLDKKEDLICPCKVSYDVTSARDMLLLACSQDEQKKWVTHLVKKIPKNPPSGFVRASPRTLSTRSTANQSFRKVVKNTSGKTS
Chain of Tyrosine-protein phosphatase non-receptor type 11 (Homo sapiens) (Q06124 whole entry, looked up): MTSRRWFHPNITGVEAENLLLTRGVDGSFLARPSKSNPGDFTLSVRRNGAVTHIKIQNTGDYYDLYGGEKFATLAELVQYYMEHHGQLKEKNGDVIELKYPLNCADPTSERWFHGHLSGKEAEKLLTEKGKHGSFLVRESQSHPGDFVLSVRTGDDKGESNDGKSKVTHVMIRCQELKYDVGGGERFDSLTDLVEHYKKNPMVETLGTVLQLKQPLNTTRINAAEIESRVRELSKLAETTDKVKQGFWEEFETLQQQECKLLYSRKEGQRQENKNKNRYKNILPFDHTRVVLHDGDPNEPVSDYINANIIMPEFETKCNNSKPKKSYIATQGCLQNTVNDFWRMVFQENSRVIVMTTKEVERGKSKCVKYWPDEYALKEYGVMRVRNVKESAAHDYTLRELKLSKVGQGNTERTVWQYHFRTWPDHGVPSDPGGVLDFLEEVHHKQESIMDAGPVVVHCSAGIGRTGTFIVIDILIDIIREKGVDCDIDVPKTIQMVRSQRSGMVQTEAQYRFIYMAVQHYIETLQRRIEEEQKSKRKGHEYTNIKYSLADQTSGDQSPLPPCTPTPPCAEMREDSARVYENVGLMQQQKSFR
Chain of human Protein Tyrosine Phosphatase Non-receptor Type 1 (PTPN1), PTPN1 (gene 5770) (P18031 whole entry, looked up): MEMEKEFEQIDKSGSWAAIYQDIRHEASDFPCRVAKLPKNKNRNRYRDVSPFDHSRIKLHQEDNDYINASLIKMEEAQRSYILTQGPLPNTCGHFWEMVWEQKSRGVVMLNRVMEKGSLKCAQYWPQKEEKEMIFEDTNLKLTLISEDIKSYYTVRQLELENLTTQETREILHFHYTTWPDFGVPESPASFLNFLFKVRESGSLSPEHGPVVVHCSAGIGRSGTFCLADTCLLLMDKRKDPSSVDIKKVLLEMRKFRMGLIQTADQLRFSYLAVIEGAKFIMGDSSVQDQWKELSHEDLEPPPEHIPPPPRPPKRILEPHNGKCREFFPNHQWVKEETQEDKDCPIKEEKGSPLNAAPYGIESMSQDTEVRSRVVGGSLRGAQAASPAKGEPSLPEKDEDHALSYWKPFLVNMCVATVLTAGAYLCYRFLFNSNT
Chain of human Protein Tyrosine Phosphatase Non-receptor Type 6 (PTPN6), PTPN6 (gene 5777) (P29350 whole entry, looked up): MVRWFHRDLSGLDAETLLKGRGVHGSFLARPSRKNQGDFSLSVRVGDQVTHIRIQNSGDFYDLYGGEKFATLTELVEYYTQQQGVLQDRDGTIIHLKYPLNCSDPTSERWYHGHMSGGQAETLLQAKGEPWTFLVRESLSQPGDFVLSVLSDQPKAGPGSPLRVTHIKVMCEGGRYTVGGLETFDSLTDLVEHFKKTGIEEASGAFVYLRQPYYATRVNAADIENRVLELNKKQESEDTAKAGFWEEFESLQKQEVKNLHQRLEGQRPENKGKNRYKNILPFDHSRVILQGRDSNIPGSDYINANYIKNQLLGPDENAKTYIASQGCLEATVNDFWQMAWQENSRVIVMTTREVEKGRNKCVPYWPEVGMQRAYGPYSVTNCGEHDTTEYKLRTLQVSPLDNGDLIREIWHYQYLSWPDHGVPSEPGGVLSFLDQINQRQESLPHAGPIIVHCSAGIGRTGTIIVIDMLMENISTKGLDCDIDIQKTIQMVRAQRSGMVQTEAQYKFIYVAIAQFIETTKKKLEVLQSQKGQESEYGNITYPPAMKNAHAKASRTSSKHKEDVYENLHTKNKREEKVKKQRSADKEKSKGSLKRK

The first test deals with human Protein Tyrosine Phosphatase Non-receptor Type 1 (PTPN1), PTPN1 (gene 5770) (UniProt P18031). Kind of test: NVS_ENZ_hPTPN1: NovaScreen (NVS) Enzymatic Assay for human Protein Tyrosine Phosphatase Non-receptor Type 1 (PTPN1) (AID 2283201). The gist of the method:
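Chemicals were first tested in duplicate at 25 uM, and those passing threshold went on to singleton concentration series topping at 50 uM. Recombinant enzyme, specific substrate, product separated by mobility shift, fluorescence read at 1.33 h; activity loss relative to DMSO.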
As for `CCCCC(CC)COP(=O)(OCC(CC)CCCC)OCC(CC)CCCC` (stereo unspecified), the molecule was called inactive.
On to `NCCOCCOCCN`, for which the result was inactive.
Consider `O=C(NS(=O)(=O)/C=C/c1cccs1)c1ccc(F)cc1Br`, for which the molecule was called inactive.

The next test has as its target Tyrosine-protein phosphatase non-receptor type 11 (Homo sapiens) (UniProt Q06124). As to the kind of experiment: NVS_ENZ_hPTPN11: NovaScreen (NVS) Enzymatic Assay for human Protein Tyrosine Phosphatase Non-receptor Type 11 (PTPN11) (AID 2283202). The gist of the method: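 Compounds first tested in duplicate at 25 uM; those reaching ~30% inhibition rerun in singleton concentration-response, top 50 uM. Phosphatase activity measured after 0.5 h by fluorescence with mobility-shift separation, relative to DMSO.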
Consider `CCN(CC)CCOc1ccc(C(=C(Cl)c2ccccc2)c2ccccc2)cc1`, for which the outcome was inactive.
Same read-out and setting: in the case of `CC(C)NCC(O)c1ccc(O)c(O)c1` (stereo unspecified) it was “inactive”.
The same measure, in the same setting: in the case of `CN(C)C(=O)NC1(c2ccccc2)CCN(CC[C@@]2(c3ccc(F)c(F)c3)CN(C(=O)c3ccccc3)CCO2)CC1` it was “inactive”.

Another test addresses human Protein Tyrosine Phosphatase Non-receptor Type 6 (PTPN6), PTPN6 (gene 5777) (UniProt P29350). As to the kind of experiment: NVS_ENZ_hPTPN6: NovaScreen (NVS) Enzymatic Assay for human Protein Tyrosine Phosphatase Non-receptor Type 6 (PTPN6) (AID 2283210). The gist of the method: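 Recombinant human PTPN6 from SF9 cells, enzyme activity followed by fluorescence after mobility-shift separation of substrate and product at 1.33 h. Chemicals first tested at a single 25 uM in duplicate, then confirmed across concentration series; loss of signal relative to DMSO.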
In the case of `CC(COCC(C)OC(=O)c1ccccc1)OC(=O)c1ccccc1` (stereo unspecified), the molecule was classed as inactive.
Same read-out and setting: in the case of `COc1ccc(C(=O)Nc2nc3ccccc3c(NCc3ccccc3)c2C#N)cc1` it was “inactive”.
`c1ccc2occc2c1`: the outcome was inactive.
The same measure, in the same setting: for `CN(C)C(=O)NC1(c2ccccc2)CCN(CC[C@@]2(c3ccc(F)c(F)c3)CN(C(=O)c3ccccc3)CCO2)CC1` the value was “inactive”; for `CCCCCCC(C=O)=Cc1ccccc1`, “inactive”.

The target in another test is human Rho Associated Coiled-coil Containing Protein Kinase 1 (ROCK1), ROCK1 (gene 6093) (UniProt Q13464). Kind of test: NVS_ENZ_hROCK1: NovaScreen (NVS) Enzymatic Assay for human Rho Associated Coiled-coil Containing Protein Kinase 1 (ROCK1) (AID 2283214). As for the experimental part:
NVS_ENZ_hROCK1 is a biochemical, single-readout assay that uses extracted gene-proteins in a cell-free assay. Measurements were taken 1 hour after chemical dosing in a 384-well plate.NVS_ENZ_hROCK1 is one of one assay component(s) measured or calculated from the NVS_ENZ_hROCK1 assay. It is designed to make measurements of enzyme activity, a form of enzyme reporter, as detected with fluorescence intensity signals by Fluorescence and electrophoretic mobility shift technology.Data from the assay component NVS_ENZ_hROCK1 was analyzed into 1 assay endpoint. This assay endpoint, NVS_ENZ_hROCK1, was analyzed in the positive analysis fitting direction relative to DMSO as the negative control and baseline of activity. Using a type of enzyme reporter, loss-of-signal activity can be used to understand changes in the enzymatic activity as they relate to the gene ROCK1. Furthermore, this assay endpoint can be referred to as a primary readout, because this assay has produced multiple assay endpoints where this one serves a enzymatic activity function. To generalize the intended target to other relatable targets, this assay endpoint is annotated to the kinase intended target family, where the subfamily is serine/threonine kinase.
Binding assays used specific radioligands (tritiated, iodinated) with non-radioactive competitive displacement ligands in agonist or antagonist protocols (as indicated) and various reference compounds and inhibitors to titrate specific binding to receptors and transporters. Most enzyme assays (CYPs, kinases, phosphatases, proteases, HDACs) used recombinant protein and specific substrates (fluorescence mostly, some colorimetric and radioactive) and inhibitors, followed by a biochemical separation of substrate and product. All assays for the biochemical HTS were initially run in duplicate at a single concentration (10 uM for CYP450 assays and 25 uM for all others). […] Each assay was run with positive and negative controls, and concurrent controls on every plate. The follow-up (secondary) screen tested active chemical-pairs in concentration series, as well as a few additional assays not tested in the primary screen, some selected negative inactives, and several cases re-run in the concentration series for confirmatory purposes.
For `CN(C)C(=O)NC1(c2ccccc2)CCN(CCC[C@]2(c3ccc(Cl)c(Cl)c3)CCCN(C(=O)c3ccccc3)C2)CC1`, the molecule was called inactive.
Regarding `O=C(Oc1ccccc1)c1cccc(C(=O)Oc2ccccc2)c1`, the outcome was inactive.
Still for that read-out and setting: for `O=C(N[C@@H](c1ccccc1)[C@@H]1CCCCN1)c1cccc(C(F)(F)F)c1Cl` the value was “inactive”.
Still for that read-out and setting: in the case of `CC(C)c1cccc(C(C)C)c1` it was “inactive”; in that of `N[C@@H](Cc1c[nH]c2ccccc12)C(=O)O`, “inactive”.
